Drawing on PubChem BioAssay (NCI), this text covers growth for 33 compounds.

SMILES strings stand for the structures. The panel holds about 83,000 compounds, 20% with a hit somewhere; the sample as a whole holds those more often.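 Negative percent growth values reflect cell death: -40 means 40% of the cells present at the start died, and -100 means all died.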 The source made the active and inactive calls. How the source made its calls: active means growth percent below 10; inactive means the rest.

One assay relates to IGROV1 ovarian. The assay can be described thus: NCI-60 one-dose screen, 48 h (100 = growth as untreated, 0 = no growth, -100 = all killed). Particulars: 10 µM unless noted.
On to `COc1ccc(NC(=O)CSc2nc3ccc(Cl)cc3c(=O)n2-c2ccccc2C(F)(F)F)c(OC)c1OC`, for which the growth was 75.3% (inactive).

`O=S(=O)(O)CCl`: the growth is 106% (inactive).

Regarding `COc1ccc(OC)c(C(=O)c2oc3ccc(Br)cc3c2N)c1`, the growth is 41.2% (inactive).

Take `COc1cc(NCCN=C(N)NC(N)=NC(C)C)c2ncccc2c1`: the growth is -4.12% (active).

`CC(=O)Nc1nc(C(=O)N2N=C(C)/C(=C/c3cccs3)C2=O)cs1`: the growth was 97.1% (inactive).

With `CC(C)[C@H](CO)Nc1nc(Nc2ccc(C(=O)NCCNS(=O)(=O)c3cccc4c(N(C)C)cccc34)c(Cl)c2)c2ncn(C(C)C)c2n1`, the growth was -13.7% (active).

`CCn1cc(C(=O)O)c(=O)c2cc(F)c(N3CCN(S(=O)(=O)c4cccc5ccccc45)CC3)cc21`: the growth was 13.7% (inactive).

For `O=C1Nc2ccc(Br)cc2C1=N/C=c1\[nH]c(=O)/c(=C/c2ccc(Cl)cc2)s1`, the growth is 105% (inactive).

In a further assay the test system is OVCAR-3 ovarian. The description is as above. Particulars: 10 µM unless noted.
Turning to `O=C(O)c1cn(C2CC2)c2cc(N3CCN(S(=O)(=O)c4ccc(Cl)c(Cl)c4)CC3)c(F)cc2c1=O`, the growth is 9.87% (active).

Take `COc1cc(NCCCN=C(N)NC(N)=NC(C)C)c2ncccc2c1`: the growth is 8.99% (active).

For `O=C(O)c1cccc([N+](=O)[O-])c1/C=C/c1ccccc1`, the growth is 103% (inactive).

Consider `NC(CC(N)C(=O)O)C(=O)O` (centres undefined), for which the growth was 107% (inactive).

Regarding `O=C(O)c1ccc(-n2c(=O)c3ccccc3c3ccccc3c2=O)cc1`, the growth is 111% (inactive).

On to `CN(C)c1ncc(-c2ccc(C(F)(F)F)cc2)c(NC2CCCCCC2)n1`, for which the growth is 26.5% (inactive).

For the compound `CCn1cc(C(=O)O)c(=O)c2cc(F)c(N3CCN(S(=O)(=O)c4c(C)cc(C)cc4C)CC3)cc21`, the growth is 89.2% (inactive).

With `CCn1cc(C(=O)O)c(=O)c2cc(F)c(N3CCN(S(=O)(=O)c4ccc(Cl)cc4Cl)CC3)cc21`, the growth was 7.89% (active).

Regarding `COC12CC(=O)C(C(C)=O)=C(O)C1(C)c1c(O)c(C)c(O)c(C(C)=O)c1O2` (centres undefined), the growth was 59.2% (inactive).

`CCCC(C(=O)OCC)C(C)OC(=O)OCC` (centres undefined): the growth is 103% (inactive).

With `NC(=O)NC(=O)/C=C/C(=O)OCCCl`, the growth is 106% (inactive).

`Cc1ccc(C2=NN(c3ccc(S(=O)(=O)NC(=O)NCc4ccccc4)cc3)C(c3ccc(N(C)C)cc3)C2)c(C)c1` (centres undefined): the growth is 38.3% (inactive).

Regarding `COc1ccc(-c2cn[nH]c2-c2cc(OC)c3c(c2)OCO3)cc1`, the growth is -12.3% (active).

With `CCCCCCCCCCCCNC(=S)N/N=C/c1ccc(Cl)c(Cl)c1`, the growth is 111% (inactive).

Regarding `COc1cc(NC(=O)CSc2nc3ccc(C)cc3c(=O)n2-c2ccccc2)cc(OC)c1OC`, the growth was 84.4% (inactive).

On to `CCCCCCCCCCCCCCCCC(Br)C(=O)O` (centres undefined), for which the growth was 100% (inactive).

With `CCN(Cc1ccccc1)c1ccc(SC#N)cc1`, the growth is 46.2% (inactive).

In the case of `CCCCCC(=O)OCc1ccccc1`, the growth is 102% (inactive).

In the case of `COc1ccc(S(=O)(=O)N2CCN(c3cc4c(cc3F)c(=O)c(C(=O)O)cn4C3CC3)CC2)c(OC)c1`, the growth is 95.8% (inactive).

Consider `COc1cc2nc(N3CCC[C@@H](NC4=CC(=O)c5ccccc5C4=O)C3)nc(N)c2cc1OC`, for which the growth is -69.5% (active).

As to `COc1ccccc1CNCCCN1C(=O)c2ccc3c4c(ccc(c24)C1=O)C(=O)N(CCCNCCCCNCCCCN)C3=O`, the growth is 1.36% (active).

For `Cc1cc(C)c(S(=O)(=O)N2CCN(c3cc4c(cc3F)c(=O)c(C(=O)O)cn4C3CC3)CC2)c(C)c1`, the growth was 91.3% (inactive).

As for `COc1ccc(NC(=O)CSc2nc3ccccc3c(=O)n2-c2ccccc2C(F)(F)F)c(OC)c1OC`, the growth was 104% (inactive).

For `CNC(C)=O`, the growth was 75.8% (inactive).

Take `CCN(CC)P(=O)(N(CC)CC)N(CCCSC/C=C(\C)CC/C=C(\C)CCC=C(C)C)CCCN1CCN(C)CC1`: the growth was 104% (inactive).

Regarding `COc1ccc(NC(=O)CSc2nc3ccc(Cl)cc3c(=O)n2-c2ccccc2C(F)(F)F)c(OC)c1OC`, the growth was 82.5% (inactive).

For the compound `O=S(=O)(O)CCl`, the growth was 106% (inactive).

Consider `COc1ccc(OC)c(C(=O)c2oc3ccc(Br)cc3c2N)c1`, for which the growth is 3.65% (active).

`COc1cc(NCCN=C(N)NC(N)=NC(C)C)c2ncccc2c1`: the growth is 6.45% (active).

Turning to `CC(C)[C@H](CO)Nc1nc(Nc2ccc(C(=O)NCCNS(=O)(=O)c3cccc4c(N(C)C)cccc34)c(Cl)c2)c2ncn(C(C)C)c2n1`, the growth is 20.2% (inactive).

`CCn1cc(C(=O)O)c(=O)c2cc(F)c(N3CCN(S(=O)(=O)c4cccc5ccccc45)CC3)cc21`: the growth was -6.25% (active).
